Laboratory results taken from PubChem BioAssay AID1159580 (chemical genetic matrix, 2015).
Among all 5,500 compounds or so, about 2,000 (36%) were called active. About 18% were inconclusive and are not listed. No stated cut-off is given here; in the data, active means normalized growth mostly below about 0.91 (no sharp cut-off); inconclusive means no clear call, values can overlap the other calls; inactive means mostly above about 0.92. Some of the results follow.

Test: chemical genetic growth profiling, strain panel (AID 1159580);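 further: tested at 20 µM; growth read once vehicle control cultures reached saturation at 30 °C; 1 = growth at the plate median or of vehicle wells; lower values mean less growth of the strain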
Settings: growth OD

Measured: normalized growth

Nc1ccc(S(=O)(=O)Nc2ccc(Cl)nn2)cc1
inactive: S. cerevisiae deletion strains, locus YJR043C, strain POL32, hits give low values 0.991 | S. cerevisiae deletion strains, locus YJR066W, strain TOR1, hits give low values 0.926 | S. cerevisiae deletion strains, locus YKL009W, strain mrt4, hits give low values 1.03 | S. cerevisiae deletion strains, locus YKL068W, hits give low values 0.998 | S. cerevisiae deletion strains, locus YKL085W, strain MDH1 (second series), hits give low values 0.992 | S. cerevisiae deletion strains, locus YKL085W, strain MDH1, hits give low values 0.992 | S. cerevisiae deletion strains, locus YKL160W, strain elf1, hits give low values 0.966 | S. cerevisiae deletion strains, locus YKL190W, strain CNB1, hits give low values 1.01 | S. cerevisiae deletion strains, locus YKR001C, strain vps1, hits give low values 0.995 | S. cerevisiae deletion strains, locus YKR026C, strain gcn3, hits give low values 0.982 | S. cerevisiae deletion strains, locus YKR091W, strain srl3, hits give low values 0.996 | S. cerevisiae deletion strains, locus YLL001W, strain dnm1, hits give low values 0.981 | S. cerevisiae deletion strains, locus YLL026W, hits give low values 0.998 | S. cerevisiae deletion strains, locus YLL041C, strain sdh2, hits give low values 0.989 | S. cerevisiae deletion strains, locus YLR027C, strain aat2, hits give low values 0.995 | S. cerevisiae deletion strains, locus YLR039C, strain RIC1, hits give low values 1.06 | S. cerevisiae deletion strains, locus YLR058C, strain SHM2, hits give low values 1.01 | S. cerevisiae deletion strains, locus YLR102C, strain apc9, hits give low values 1 | S. cerevisiae deletion strains, locus YLR113W, strain HOG1, hits give low values 0.984 | S. cerevisiae deletion strains, locus YLR221C, strain rsa3, hits give low values 0.991 | S. cerevisiae deletion strains, locus YLR258W, strain gsy2, hits give low values 0.991 | S. cerevisiae deletion strains, locus YLR262C, strain YPT6 (second series), hits give low values 0.986 | S. cerevisiae deletion strains, locus YLR262C, strain YPT6, hits give low values 1.06 | S. cerevisiae deletion strains, locus YLR268W, strain sec22, hits give low values 1 | S. cerevisiae deletion strains, locus YLR320W, strain mms22, hits give low values 0.969 | S. cerevisiae deletion strains, locus YLR330W, strain CHS5, hits give low values 1.01 | S. cerevisiae deletion strains, locus YLR342W, strain FKS1 (second series), hits give low values 1.05 | S. cerevisiae deletion strains, locus YLR342W, strain FKS1, hits give low values 0.98 | S. cerevisiae deletion strains, locus YLR357W, strain rsc2, hits give low values 0.978 | S. cerevisiae deletion strains, locus YLR370C, strain arc18, hits give low values 0.984 | S. cerevisiae deletion strains, locus YLR371W, strain rom2, hits give low values 1 | S. cerevisiae deletion strains, locus YLR384C, strain iki3, hits give low values 0.993 | S. cerevisiae deletion strains, locus YLR418C, strain cdc73, hits give low values 1.03 | S. cerevisiae deletion strains, locus YML016C, strain PPZ1, hits give low values 1 | S. cerevisiae deletion strains, locus YML032C, strain rad52, hits give low values 1.01 | S. cerevisiae deletion strains, locus YML120C, strain ndi1, hits give low values 0.983 | S. cerevisiae deletion strains, locus YML124C, strain tub3, hits give low values 1.01 | S. cerevisiae deletion strains, locus YMR058W, strain fet3, hits give low values 0.987 | S. cerevisiae deletion strains, locus YMR078C, strain ctf18, hits give low values 1.01 | S. cerevisiae deletion strains, locus YMR125W, strain sto1, hits give low values 0.984 | S. cerevisiae deletion strains, locus YMR129W, hits give low values 0.986 | S. cerevisiae deletion strains, locus YMR205C, strain PFK2, hits give low values 0.97 | S. cerevisiae deletion strains, locus YMR223W, strain ubp8, hits give low values 1.04 | S. cerevisiae deletion strains, locus YMR231W, strain pep5, hits give low values 0.987 | S. cerevisiae deletion strains, locus YMR263W, strain SAP30, hits give low values 0.995 | S. cerevisiae deletion strains, locus YMR307W, strain GAS1, hits give low values 1.04 | S. cerevisiae deletion strains, locus YNL067W, strain RPL9B, hits give low values 0.983 | S. cerevisiae deletion strains, locus YNL071W, strain lat1, hits give low values 0.995 | S. cerevisiae deletion strains, locus YNL183C, strain NPR1, hits give low values 0.927 | S. cerevisiae deletion strains, locus YNL209W, strain ssb2, hits give low values 0.999 | S. cerevisiae deletion strains, locus YNL233W, strain BNI4, hits give low values 0.989 | S. cerevisiae deletion strains, locus YNL248C, strain rpa49, hits give low values 0.994 | S. cerevisiae deletion strains, locus YNL250W, strain rad50, hits give low values 1.03 | S. cerevisiae deletion strains, locus YNL271C, strain bni1, hits give low values 1 | S. cerevisiae deletion strains, locus YNL298W, strain CLA4, hits give low values 1 | S. cerevisiae deletion strains, locus YNL307C, strain MCK1, hits give low values 1.01 | S. cerevisiae deletion strains, locus YNL322C, strain KRE1 (second series), hits give low values 0.976 | S. cerevisiae deletion strains, locus YNR049C, strain mso1, hits give low values 0.995 | S. cerevisiae deletion strains, locus YNR052C, strain pop2, hits give low values 1.01 | S. cerevisiae deletion strains, locus YOL006C, strain TOP1, hits give low values 0.951 | S. cerevisiae deletion strains, locus YOL012C, strain htz1 1.39 | S. cerevisiae deletion strains, locus YOL147C, strain pex11, hits give low values 1 | S. cerevisiae deletion strains, locus YOR001W, strain rrp6, hits give low values 0.995 | S. cerevisiae deletion strains, locus YOR061W, strain CKA2, hits give low values 1 | S. cerevisiae deletion strains, locus YOR069W, strain VPS5, hits give low values 1.01 | S. cerevisiae deletion strains, locus YOR070C, strain gyp1, hits give low values 0.991 | S. cerevisiae deletion strains, locus YOR080W, strain dia2, hits give low values 0.979 | S. cerevisiae deletion strains, locus YOR083W, strain WHI5, hits give low values 0.96 | S. cerevisiae deletion strains, locus YOR106W, strain vam3, hits give low values 0.959 | S. cerevisiae deletion strains, locus YOR136W, strain idh2, hits give low values 0.995 | S. cerevisiae deletion strains, locus YOR144C, strain elg1, hits give low values 0.995 | S. cerevisiae deletion strains, locus YOR184W, strain ser1, hits give low values 1.02 | S. cerevisiae deletion strains, locus YOR231W, strain MKK1, hits give low values 0.991 | S. cerevisiae deletion strains, locus YOR265W, strain rbl2, hits give low values 0.999 | S. cerevisiae deletion strains, locus YOR270C, strain vph1, hits give low values 0.994 | S. cerevisiae deletion strains, locus YOR290C, strain snf2, hits give low values 0.985 | S. cerevisiae deletion strains, locus YOR316C, strain cot1, hits give low values 0.997 | S. cerevisiae deletion strains, locus YPL051W, strain arl3, hits give low values 0.98 | S. cerevisiae deletion strains, locus YPL078C, strain atp4, hits give low values 0.982 | S. cerevisiae deletion strains, locus YPL106C, strain sse1, hits give low values 0.969 | S. cerevisiae deletion strains, locus YPL240C, strain hsp82, hits give low values 0.978 | S. cerevisiae deletion strains, locus YPL256C, strain CLN2, hits give low values 0.962 | S. cerevisiae deletion strains, locus YPR119W, strain clb2, hits give low values 0.999 | S. cerevisiae deletion strains, locus YPR141C, strain kar3, hits give low values 0.995 | S. cerevisiae deletion strains, locus YPR163C, strain tif3, hits give low values 1.01 | S. cerevisiae deletion strains, locus YPR167C, strain met16, hits give low values 1 | S. cerevisiae deletion strains, strain wtn01, hits give low values 1.02 | S. cerevisiae strains, strain wild type, hits give low values 1.01
